The source made the active and inactive calls. The calls were made as follows: active = hit-call score of the fitted dose curve at least 0.9, where 1 is the maximum; inactive = score below 0.9.
experiment: CCTE_Shafer_MEA_acute_cross_correlation_area: CCTE's Neural Acute Assay for Area of Cross Correlation, Shafer Lab (AID 2284024);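 also: curves fitted for loss of cross-correlation area so actives lower synchrony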
Protocol: CCTE_Shafer_MEA_acute assay is conducted using Axion Biosystems 48 well microelectrode array (MEA) plates and Maestro recording system. Each well of the MEA plate contains a grid of 16 microelectrodes embedded in the culture surface. Electrically active cells, such as neurons, can be cultured over the electrodes, and electrical activity in these cells can be recorded extracellularly. The spontaneous firing of neurons is captured from each electrode on a microsecond timescale providing both temporally and spatially precise data. […] The CCTE_Shafer_MEA_acute assay uses primary cultures of rat cortical neurons. As these cultures mature over time, neural networks develop functional activity and form cohesive networks in which electrical activity can be highly coordinated. Baseline 40-minute recordings are made on days post-plating 13 or 15, followed by a secondary 40-minute recording after chemical exposure.CCTE_Shafer_MEA_acute_cross_correlation_area is a component of the CCTE_Shafer_MEA_acute assay. It measures the area under the well-wide pooled inter-electrode cross-correlation of action potential firing (not normalized to auto-correlations) within a window centered around 0 for the phase lag during a recording in a microelectrode array (MEA) using Axion Biosystems Maestro 768 channel amplifier with the AxIS adaptive spike detector. The recordings before and after chemical treatment are used to calculate a percent change in the cross correlation area in each well.Data from the assay component CCTE_Shafer_MEA_acute_cross_correlation_area was analyzed into 1 assay endpoint. This assay endpoint, CCTE_Shafer_MEA_acute_cross_correlation_area, was analyzed in the negative analysis fitting direction relative to DMSO as the negative control and baseline of activity. Using a type of functional reporter, gain or loss-of-signal activity can be used to understand electrical activity.
Spontaneous activity in the cortical cultures was recorded using an Axion Biosystems Maestro 768 channel amplifier and Axion Integrated Studios (AxIS) v1.8 (or later) software. The amplifier recorded from all channels simultaneously (gain = 1200 x; sampling rate = 12.5 kHz/channel): raw signals were filtered with a Butterworth band-pass filter (300-5000 Hz), which filters out slower local field potentials leaving only fast potentials, i.e., "spikes", arising from extracellular currents associated with action potentials (Pine 2006; Wheeler and Nam 2011). On-line spike detection of filtered signals was conducted with the AxIS adaptive spike detector, using a threshold of 8x the root mean squared (rms) noise on each channel. Any electrodes with rms noise levels greater than 5 uV were grounded (e.g., no data were recorded). Once grounded, an electrode was grounded for the duration of the experiment. All recordings were conducted at 37 C. Wells were deemed usable if on the day of the exposure >/= 10 electrodes were active (defined as >/= 5 spikes/min). On DIV 13 or 15, a minimum of three wells from one cortical culture preparation were treated with each compound (0.03-40 uM). Prior to recording baseline activity, each mwMEA plate was placed in the Maestro at 37 C and allowed to sit for 20 min while firing rates stabilized. Baseline activity (40 min) was recorded before the addition of each compound. An additional 40 min of spontaneous activity was recorded in the presence of each compound. Changes in network parameters relative to baseline were assessed following compound treatment.

Row | Compound | outcome | AC50
1 | Clc1nc(Cl)nc(Nc2ccccc2Cl)n1 | inactive | 
2 | OC(c1ccc(Cl)cc1)(c1ccc(Cl)cc1)C(Cl)(Cl)Cl | inactive | 
3 | N#CN=C1SCCN1Cc1ccc(Cl)nc1 | inactive | 
4 | COP(=S)(OC)SCn1nnc2ccccc2c1=O | inactive | 
5 | N#Cc1c[nH]cc1-c1cccc2c1OC(F)(F)O2 | inactive | 
6 | CC(C)C1(C)N=C(c2ncccc2C(=O)O)NC1=O (stereo unspecified) | inactive | 
7 | CC(C)N1C(=O)c2ccccc2NS1(=O)=O | inactive | 
8 | CCCCC(O)(Cn1cncn1)c1ccc(Cl)cc1Cl (stereo unspecified) | inactive | 
9 | CC(C)N1C(=O)N(c2ccccc2)CSC1=NC(C)(C)C | inactive | 
10 | CC1(C)C(C(=O)OC(C#N)c2cccc(Oc3ccccc3)c2)C1(C)C (stereo unspecified) |  | 0.645 µM (active)
11 | CCCC(=NOCC)C1=C(O)CC(CC(C)SCC)CC1=O (stereo unspecified) | inactive | 
12 | CCOP(=O)(OCC)Oc1nc(Cl)c(Cl)cc1Cl | inactive | 
13 | CCOC(=O)C(C)OC(=O)c1cc(Oc2ccc(C(F)(F)F)cc2Cl)ccc1[N+](=O)[O-] (stereo unspecified) | inactive | 
14 | Cc1nc(N(C)C)nc(OC(=O)N(C)C)c1C | inactive | 
15 | CO/N=C(/C1=NOCCO1)c1ccccc1Oc1ncnc(Oc2ccccc2Cl)c1F | inactive | 
16 | CN/C(=N\[N+](=O)[O-])NCc1cnc(Cl)s1 |  | 0.16 µM (active)

Row | Compound | outcome | AC50
17 | COCC(=O)N(c1c(C)cccc1C)C(C)C(=O)OC (stereo unspecified) | inactive | 
18 | C=C(C)CN(CC)c1c([N+](=O)[O-])cc(C(F)(F)F)cc1[N+](=O)[O-] | inactive | 
19 | Cc1c(COC(=O)[C@@H]2[C@H](/C=C(\Cl)C(F)(F)F)C2(C)C)cccc1-c1ccccc1 | inactive | 
20 | COC(=O)N(C(=O)N1CO[C@@]2(C(=O)OC)Cc3cc(Cl)ccc3C2=N1)c1ccc(OC(F)(F)F)cc1 | inactive | 
21 | CC(C)=CC1C(C(=O)OCc2coc(Cc3ccccc3)c2)C1(C)C (stereo unspecified) | inactive | 
22 | CC1(C)C(C=C(Cl)Cl)C1C(=O)OC(C#N)c1cccc(Oc2ccccc2)c1 (stereo unspecified) | inactive | 
23 | CCCN(CC)CC1COC2(CCC(C(C)(C)C)CC2)O1 (stereo unspecified) | inactive | 
24 | Cc1ccc(N=CN(C)C=Nc2ccc(C)cc2C)c(C)c1 | inactive | 
25 | CNC(=O)Oc1cccc2ccccc12 | inactive | 
26 | Cn1c(-c2ccccc2)cc(-c2ccccc2)[n+]1C | inactive | 
27 | CCOc1nc(F)cc2nc(S(=O)(=O)Nc3c(Cl)cccc3Cl)nn12 | inactive | 
28 | O=C(Nc1ccccc1-c1ccc(Cl)cc1)c1cccnc1Cl | inactive | 
29 | Nc1c(Cl)c(F)nc(OCC(=O)O)c1Cl | inactive | 
30 | CC1(C)CCC(=Cc2ccc(Cl)cc2)C1(O)Cn1cncn1 (stereo unspecified) | inactive | 
31 | CCOc1cc(C(C)(C)C)ccc1C1COC(c2c(F)cccc2F)=N1 (stereo unspecified) | inactive | 

Reference: PubChem BioAssay (EPA / NIEHS)
